This excerpt belongs to a sample that is enriched for hits.
ROS inducer: inducers of reactive oxygen species in cancer cells; U2OS ROS induction, H2DCF-DA fluorescence; ROS induction (% of piperlongumine), % at 10 µM; 46,000 tested, 2% active; in the data active means ROS induction above about 79%, passing the limit was not always enough;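 further: 0% = DMSO vehicle median and 100% = reference compound median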
YB-1 expression: YB-1 expression inhibition | 30,000 tested, 0.37% active | U2OS, qRT-PCR YB-1 vs CDIP delta delta Cp, 16 h; active compounds read high; zero = DMSO, each unit about twofold | delta delta Cp (YB-1 minus CDIP) (concentration not given with the values);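 active means delta delta Cp rounded down to an integer at or above 3, about 3 SD of DMSO wells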;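 further: higher means less YB-1 transcript or more CDIP transcript relative to DMSO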
NOMO-1 viab: STK33 inhibitor candidate reducing NOMO-1 cell viability. NOMO-1 AML viability, CellTiter-Glo luminescence, 72 h. inhibition, % (no concentration beside the values). 37,000 tested, 7.5% active; in the data active means inhibition above about 80%
PD-1 reversal: activators reversing PD-1 mediated T-cell inhibition | primary human CD4 T cells, PD-L1 beads, CellTiter-Glo 96 h | activation, % (test concentration not listed) | 29,000 tested, under 10 active | AID 2316; call rule not given here;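 further: 0% = median vehicle wells and 100% = positive control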
Active calls of the source: *.

`Cc1cc(C(=O)Nc2cccc3c2O[C@H](CN(C)Cc2ccc(Oc4ccccc4)cc2)[C@H](C)CN([C@@H](C)CO)C3=O)n(C)n1` gave ROS inducer 20.9, YB-1 expression -0.368, NOMO-1 viab 2.5 and PD-1 reversal 0.8.
`C=C(C(=O)O[C@@H]1O[C@H](CO)[C@@H](O)[C@H](O)[C@H]1O)[C@@H]1CC[C@@]2(C)C[C@H](O)C[C@@](C)(O)C2C1` (some centres not stated) gave ROS inducer -3.2 and YB-1 expression 0.334.
Screening Cc1ccc(NC(=O)c2oc3ccc(S(=O)(=O)N(C)C4CCCCC4)cc3c2C)cc1C returned ROS inducer 1.7.
`CC(C)(C)C(=O)OC[C@H]1O[C@@H](n2cnc3c(N)ncnc32)C[C@@H]1OC(=O)C(C)(C)C` gave ROS inducer -2.3, YB-1 expression 8.33*, NOMO-1 viab 0.2 and PD-1 reversal -0.3.
For COc1ccc(NC(=O)Nc2ccc3c(c2)CC(=O)N([C@H](C)CO)C[C@H](C)[C@H](CN(C)Cc2ccc(Oc4ccccc4)cc2)O3)cc1 the results were ROS inducer 18.0, YB-1 expression 0.000414, NOMO-1 viab inconclusive and PD-1 reversal -1.2.
`Cc1ccc2c(c1)c1nc3ccccc3nc1n2CC(=O)OCc1ccccc1` gave ROS inducer -2.8.
For Cc1ccc(Nc2nc(N)nc(CN3CCN(C(c4ccccc4)c4ccccc4)CC3)n2)cc1 the results were ROS inducer 39.8, NOMO-1 viab 89.4* and PD-1 reversal -9.2.
`N#C/C(=C(\O)c1ccc(C(=O)c2ccccc2)cc1)c1nc2ccccc2s1` gave ROS inducer inconclusive, YB-1 expression 0.000799, NOMO-1 viab 34.9 and PD-1 reversal 0.3.
For COc1cc(-c2nnc(SCC(=O)c3cccc([N+](=O)[O-])c3)n2-c2ccccc2)cc(OC)c1OC the results were ROS inducer 95.1*, NOMO-1 viab 57.4 and PD-1 reversal -2.7.
CC1CCCCN1S(=O)(=O)c1ccc(C(=O)Nc2cccc(-c3nc4ccccc4[nH]3)c2)cc1 (configuration not stated) was read as ROS inducer 203.9*.
For CCn1c(C(=O)NCCc2ccccc2)cc2oc3ccccc3c21 the results were ROS inducer 0.7.
`C[C@H](CO)N1C[C@H](C)[C@H](CN(C)S(=O)(=O)c2cccs2)Oc2ncc(C#Cc3ccc(F)cc3)cc2C1=O` gave ROS inducer 11.1 and YB-1 expression 0.0111.
Cc1ccc(C(=O)CSc2nnc(-c3ccco3)o2)o1 was read as ROS inducer -12.9, NOMO-1 viab 21.7 and PD-1 reversal -0.1.
For Cc1ccc(S(=O)(=O)Nc2ccc3c(c2)C(=O)N([C@@H](C)CO)C[C@@H](C)[C@@H](CN(C)Cc2ccc(-c4ccccc4)cc2)O3)cc1 the results were ROS inducer 5.1, YB-1 expression -0.208, NOMO-1 viab 101.0* and PD-1 reversal -0.6.
Screening C[C@@H]1CN([C@@H](C)CO)C(=O)c2cccc(NC(=O)c3ccc(-c4nccs4)cc3)c2O[C@@H]1CN(C)Cc1ccc(Cl)c(Cl)c1 returned ROS inducer 22.3, YB-1 expression 0.0712, NOMO-1 viab 51.6 and PD-1 reversal -2.6.
`CCOC(=O)c1cnc2c(C(F)(F)F)cccc2c1NCCO` gave ROS inducer 3.0, NOMO-1 viab 36.2 and PD-1 reversal -2.4.
`S=C(NCc1ccccc1Cl)NC12CC3CC(CC(C3)C1)C2` gave ROS inducer 24.3, YB-1 expression 0.151, NOMO-1 viab 114.5* and PD-1 reversal -9.1.
Screening Cc1cc2nc(Nc3nc4ccccc4c(=O)[nH]3)nc(C)c2cc1C returned ROS inducer 2.2, NOMO-1 viab 126.8* and PD-1 reversal -4.0.
Screening CC(=O)c1cccc(NC(=O)CSc2nc(-c3ccc(F)cc3)cs2)c1 returned ROS inducer 28.0, NOMO-1 viab 11.7 and PD-1 reversal -1.0.
`O=C(Nc1ncnc2sc3c(c12)CCCCC3)c1ccc(F)cc1` gave ROS inducer -2.5, YB-1 expression -0.186, NOMO-1 viab 108.9* and PD-1 reversal -3.2.
C=C(CO)C(=O)O[C@H]1C[C@@]23O[C@@H]2CC/C(=C/[C@H]2OC(=O)C(=C)[C@H]12)CO[C@@H]3O was read as ROS inducer 54.6, YB-1 expression -0.316, NOMO-1 viab 103.5* and PD-1 reversal -1.2.
Screening CC(C)(C)NC(=O)c1ccccc1SCc1ccc(F)cc1 returned ROS inducer -2.4.
C[C@H](CO)N1C[C@H](C)[C@@H](CN(C)C(=O)Nc2ccc(N3CCCCC3)cc2)OCc2cnnn2CCCC1=O was read as ROS inducer 1.1 and YB-1 expression 0.204.

Bioassay records: PubChem BioAssay, Broad Institute
